# Results as given in PubChem BioAssay (NCATS).
# Inconclusive results are not listed. Activity calls are given as the source filed them. Calls come from the whole dose curve; as a rule, active = well fitted cell-killing curve with a large enough effect; inconclusive = small, poorly fitted or top-dose-only effect, or effect the other way; inactive = no such curve, though single readings can be large or run the other way.
# Assay: Quantitative High-Throughput drug screen in 47 multiple myeloma cell lines against the NCATS MIPE library collection: KMS11_JCRBsus cell viability assay (AID 1919873); note: nearly all actives have a fitted effect of over 50% in size
# Conditions: KMS11 myeloma viability, CellTiter-Glo ATP luminescence, 48 h; series mostly up to 45.8 µM
# In short: (§1)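 500 cells/well per myeloma line exposed to pinned MIPE 4.0 compounds for 48 h at 37 °C, 5% CO2. Viability read as ATP by CellTiter-Glo luminescence, normalised to DMSO-only (100%) and media-only (0%) wells.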
# Potency is the fitted concentration of half-maximal effect.
row,SMILES,Potency
1,Cc1cn(-c2cc(NC(=O)c3ccc(C)c(Nc4nccc(-c5cccnc5)n4)c3)cc(C(F)(F)F)c2)cn1,5260 nM (active)
2,CCCCCCCCCC(=O)N[C@@H](Cc1c[nH]c2ccccc12)C(=O)N[C@H](CC(N)=O)C(=O)N[C@@H](CC(=O)O)C(=O)N[C@@H]1C(=O)NCC(=O)N[C@@H](CCCN)C(=O)N[C@@H](CC(=O)O)C(=O)N[C@H](C)C(=O)N[C@@H](CC(=O)O)C(=O)NCC(=O)N[C@H](CO)C(=O)N[C@@H]([C@@H](C)CC(=O)O)C(=O)N[C@@H](CC(=O)c2ccccc2N)C(=O)O[C@@H]1C,inactive
3,COc1ccc(OC)c(-c2nnc3ccc(-c4ccc(OC)c(O[C@@H]5CCOC5)c4)nn23)c1,6620 nM (active)
4,CNC(=O)c1ccc(-c2cnc3ncc(Cc4ccc5ncccc5c4)n3n2)cc1F,inactive
5,Cc1nc2ccc(CN(C)c3ccc(C(=O)N[C@@H](CCC(=O)O)C(=O)O)s3)cc2c(=O)[nH]1,9.3 nM (active)
6,C[C@@H]1CN(CC(=O)Nc2ccc3c(c2)Cc2cccc(-c4cc(=O)cc(N5CCOCC5)o4)c2S3)C[C@H](C)O1,16600 nM (active)
7,CC(=O)c1c(C)c2cnc(Nc3ccc(N4CCNCC4)cn3)nc2n(C2CCCC2)c1=O,20900 nM (active)
8,COc1cc(C)c(Sc2cnc(NC(=O)c3ccc(CNC(C)C(C)C)cc3)s2)cc1C(=O)N1CCN(C(C)=O)CC1 (configuration not stated),8330 nM (active)
9,COC(=O)C1=C(C)NC(C)=C(C(=O)OCCN2CCN(C(c3ccccc3)c3ccccc3)CC2)C1c1cccc([N+](=O)[O-])c1 (configuration not stated),inactive
10,COc1cc2c(cc1-c1c(C)noc1C)ncc1[nH]c(=O)n([C@H](C)c3ccccn3)c12,264 nM (active)
11,CC(=O)OCCN1C(=O)c2c(C)nc3ccc(S(=O)(=O)N4CCOCC4)cc3c2C1=O,inactive
12,CC(=O)Nc1nc(C)c(-c2ccc(Cl)c(S(=O)(=O)NCCO)c2)s1,5260 nM (active)
13,Nc1ccc(C(=O)c2cc3c(ccc4ccccc43)[nH]2)cc1,743 nM (active)
14,Nc1ncnc2c1c(-c1cnc3[nH]ccc3c1)nn2C1CCCC1,46.9 nM (active)
15,CNc1nccc(-c2cccnc2Oc2cc(C(=O)Nc3cccc(C(F)(F)F)c3)ccc2C)n1,18700 nM (active)
16,COc1cc(=C2C=c3ccccc3=N2)[nH]c1=Cc1[nH]c(C)cc1C,1050 nM (active)

row,SMILES,Potency
1,O=C(O)Cn1nnc(-c2cc(N3CCC(Oc4cc(F)ccc4Br)CC3)no2)n1,inactive
2,Cn1cc(-c2[nH]c3cc(NC(=O)[C@H](N)C4CCCCC4)cc4c3c2C=NNC4=O)cn1,2640 nM (active)
3,C[C@@]12O[C@@H](C[C@]1(O)CO)n1c3ccccc3c3c4c(c5c6ccccc6n2c5c31)CNC4=O,418 nM (active)
4,CN1CCN(c2cc(C(=O)Nc3ccc4c(c3)-c3c(c(C(N)=O)nn3-c3ccc(F)cc3)CC4)c(Cl)cn2)CC1,8330 nM (active)
5,CCCCc1nc2cc(C=CC(=O)NO)ccc2n1CCN(CC)CC,372 nM (active)
6,Cn1c(CNc2ccc(C(=N)N)cc2)nc2cc(C(=O)N(CCC(=O)O)c3ccccn3)ccc21,inactive
7,CC(C)c1ccc(Cn2ccc3c4c(N)nc(NC5CC5)nc4ccc32)cc1,1050 nM (active)
8,N#Cc1c(O)c2c(-c3ccc(-c4ccccc4O)cc3)csc2[nH]c1=O,inactive
9,O=C(C=Cc1cccnc1)NCCCCC1CCN(C(=O)c2ccccc2)CC1,14.8 nM (active)
10,CC=CC1=C(C(=O)O)N2C(=O)[C@H](NC(=O)[C@H](N)c3ccc(O)cc3)[C@@H]2SC1,inactive
11,Cc1c(C)n(Cc2ccc(-c3ccccc3C(=O)O)cc2)c2ccc(C(=O)N[C@@H](C)c3ccc([N+](=O)[O-])cc3)cc12,18700 nM (active)
12,O=C(O)c1ccc2c(c1)nc(Nc1cccc(Cl)c1)c1ccncc12,7430 nM (active)
13,Cc1ccc2nc(NC(=O)CSc3nc4c(c(=O)n3-c3ccccc3)SCC4)sc2c1,8330 nM (active)
14,CC1=C(CO)C(=O)O[C@@H]([C@@H](C)[C@H]2CC[C@H]3[C@@H]4C[C@H]5O[C@]56[C@@H](O)C=CC(=O)[C@]6(C)[C@@H]4CC[C@]23C)C1,93.5 nM (active)
15,Cc1cc(Nc2nc(N[C@@H](C)c3ccc(F)cc3)c(C#N)cc2F)n[nH]1,469 nM (active)

# Assay: Quantitative High-Throughput drug screen in 47 multiple myeloma cell lines against the NCATS MIPE library collection: KMS28BM_JCRB cell viability assay (AID 1919874); note: nearly all actives have a fitted effect of over 35% in size
# Conditions: CellTiter-Glo ATP, 48 h; series mostly up to 45.8 µM
# In short: as §1
row,SMILES,Potency
1,Cc1cn(-c2cc(NC(=O)c3ccc(C)c(Nc4nccc(-c5cccnc5)n4)c3)cc(C(F)(F)F)c2)cn1,inactive
2,CCCCCCCCCC(=O)N[C@@H](Cc1c[nH]c2ccccc12)C(=O)N[C@H](CC(N)=O)C(=O)N[C@@H](CC(=O)O)C(=O)N[C@@H]1C(=O)NCC(=O)N[C@@H](CCCN)C(=O)N[C@@H](CC(=O)O)C(=O)N[C@H](C)C(=O)N[C@@H](CC(=O)O)C(=O)NCC(=O)N[C@H](CO)C(=O)N[C@@H]([C@@H](C)CC(=O)O)C(=O)N[C@@H](CC(=O)c2ccccc2N)C(=O)O[C@@H]1C,inactive
3,COc1ccc(OC)c(-c2nnc3ccc(-c4ccc(OC)c(O[C@@H]5CCOC5)c4)nn23)c1,7430 nM (active)
4,CNC(=O)c1ccc(-c2cnc3ncc(Cc4ccc5ncccc5c4)n3n2)cc1F,inactive
5,Cc1nc2ccc(CN(C)c3ccc(C(=O)N[C@@H](CCC(=O)O)C(=O)O)s3)cc2c(=O)[nH]1,inactive
6,CC(=O)c1c(C)c2cnc(Nc3ccc(N4CCNCC4)cn3)nc2n(C2CCCC2)c1=O,23500 nM (active)
7,COc1cc(C)c(Sc2cnc(NC(=O)c3ccc(CNC(C)C(C)C)cc3)s2)cc1C(=O)N1CCN(C(C)=O)CC1 (configuration not stated),13200 nM (active)
8,COC(=O)C1=C(C)NC(C)=C(C(=O)OCCN2CCN(C(c3ccccc3)c3ccccc3)CC2)C1c1cccc([N+](=O)[O-])c1 (configuration not stated),inactive
9,COc1cc2c(cc1-c1c(C)noc1C)ncc1[nH]c(=O)n([C@H](C)c3ccccn3)c12,332 nM (active)
10,CC(=O)OCCN1C(=O)c2c(C)nc3ccc(S(=O)(=O)N4CCOCC4)cc3c2C1=O,inactive
11,C1Cc2[nH]nc(-c3nn[nH]n3)c2C1,inactive
12,CC(=O)Nc1nc(C)c(-c2ccc(Cl)c(S(=O)(=O)NCCO)c2)s1,18700 nM (active)
13,Nc1ccc(C(=O)c2cc3c(ccc4ccccc43)[nH]2)cc1,935 nM (active)
14,Nc1ncnc2c1c(-c1cnc3[nH]ccc3c1)nn2C1CCCC1,4180 nM (active)
15,CNc1nccc(-c2cccnc2Oc2cc(C(=O)Nc3cccc(C(F)(F)F)c3)ccc2C)n1,23500 nM (active)
16,COc1cc(=C2C=c3ccccc3=N2)[nH]c1=Cc1[nH]c(C)cc1C,935 nM (active)
17,Nc1ccn([C@@H]2CS[C@H](CO)O2)c(=O)n1,inactive
18,O=C(O)Cn1nnc(-c2cc(N3CCC(Oc4cc(F)ccc4Br)CC3)no2)n1,inactive
19,Cn1cc(-c2[nH]c3cc(NC(=O)[C@H](N)C4CCCCC4)cc4c3c2C=NNC4=O)cn1,1320 nM (active)
20,C[C@@]12O[C@@H](C[C@]1(O)CO)n1c3ccccc3c3c4c(c5c6ccccc6n2c5c31)CNC4=O,833 nM (active)
21,CCCCc1nc2cc(C=CC(=O)NO)ccc2n1CCN(CC)CC,187 nM (active)
22,Cn1c(CNc2ccc(C(=N)N)cc2)nc2cc(C(=O)N(CCC(=O)O)c3ccccn3)ccc21,inactive
23,CC(C)c1ccc(Cn2ccc3c4c(N)nc(NC5CC5)nc4ccc32)cc1,1660 nM (active)
24,O=C(C=Cc1cccnc1)NCCCCC1CCN(C(=O)c2ccccc2)CC1,83.3 nM (active)
25,CC=CC1=C(C(=O)O)N2C(=O)[C@H](NC(=O)[C@H](N)c3ccc(O)cc3)[C@@H]2SC1,inactive
26,Cc1ccc2nc(NC(=O)CSc3nc4c(c(=O)n3-c3ccccc3)SCC4)sc2c1,9350 nM (active)
